# Assay results taken from PubChem BioAssay AID1259421 (Broad Institute, 2018).
# Several values for one entry are separate records, joined by “and”; a condition that tells them apart may be missing. Equal entries are not always repeated. About 610 (9.5%) of roughly 6,400 compounds were called active. Rule as the data show it: active = activity change below about -70%; inconclusive = no clear call, values can overlap the other calls; inactive = above that. Shown is part of a subset that was picked to be rich in actives. A structure can be active in one record and inactive in another. Where a SMILES comes first, the peptide text is derived from it.
# Experiment: Toxoplasma gondii ME49Luc growth in HeLa cells, luciferase, no IFN-y, primary screen (AID 1259421)
# Conditions: T. gondii ME49Luc in HeLa, 72 h, stronger effect = lower value, concentration not given here
row,Compound,"activity change, negative = inhibition"
1,CCC(=O)O[C@]1(C(=O)CO)CC[C@H]2[C@@H]3CCC4=CC(=O)CC[C@]4(C)[C@H]3CC[C@@]21C,-9.17% (inactive)
2,COC(=O)c1csc(C(=O)c2c[nH]c3ccccc23)n1,5.76% (inactive)
3,CC1CCCC(C)N1 (centres undefined),19.7% (inactive)
4,CNC(=O)c1cnn(-c2nc(N)c3ncn([C@@H]4O[C@H](CO)C(O)C4O)c3n2)c1 (some centres undefined),7.49% (inactive)
5,COC(=O)C1=C(C)NC(C)=C(C(=O)NCCCN2CCC(c3ccccc3)(c3ccccc3)CC2)C1c1ccc([N+](=O)[O-])cc1 (centres undefined),-48.9% (inactive)
6,O=c1c(O)c(-c2ccccc2)oc2cc(O)ccc12,31.5% (inactive)
7,Cn1cc(C(=O)OCC2CCN(CCNS(C)(=O)=O)CC2)c2ccccc21,1.88% (inactive) and 6.2% (inactive)
8,C[C@]12CCC(=O)C=C1[C@@H]1C[C@@H]1[C@H]1[C@@H]3[C@@H]4C[C@@H]4[C@@]4(CCC(=O)O4)[C@@]3(C)CC[C@@H]12,-75.7% (active) and -36.5% (inactive)
9,Cc1cc(=O)oc2c(C=O)c(O)ccc12,16.5% (inactive)
10,Oc1c(Br)cc(Br)c2cccnc12,-63.3% (inactive)
11,CCOc1nc2cccc(C(=O)O)c2n1Cc1ccc(-c2ccccc2-c2nn[nH]n2)cc1,-59.6% (inactive)
12,CN1CCN(C(=O)c2nc3ccc(Cl)cc3[nH]2)CC1,1.51% (inactive) and 15.6% (inactive)
13,CC1(C)CCC(CN2CCN(c3ccc(C(=O)NS(=O)(=O)c4ccc(NCC5CCOCC5)c([N+](=O)[O-])c4)c(Oc4cnc5[nH]ccc5c4)c3)CC2)=C(c2ccc(Cl)cc2)C1,-89.7% (active)
14,O=C(O)c1cc2cc(Cl)ccc2[nH]1,10.5% (inactive)
15,COc1ccc2c(Oc3ccc(NC(=O)c4c(C)n(CC(C)(C)O)n(-c5ccccc5)c4=O)nc3)ccnc2c1,-67.1% (inactive) and -82.5% (active)
16,CNC(=O)c1nn(C)c2c1C(C)(C)Cc1cnc(Nc3ccc(N4CCN(C)CC4)cc3)nc1-2,-73.5% (active)
17,O=C1Cc2c([nH]c3ccc(Br)cc23)-c2ccccc2N1,406% (inactive) and -6.73% (inactive)
18,COc1ccc(NC(=O)c2ccc(-c3ccc(-c4noc(C)n4)cc3C)cc2)cc1OCCN(C)C,-53.8% (inactive) and -87.8% (active)
19,COc1ccc2c(c1OC)C(=O)O[C@@H]2C1c2c(cc3c(c2OC)OCO3)CCN1C (some centres undefined),8.49% (inactive)
20,CN1CCN(CCCN2c3ccccc3Sc3ccc(Cl)cc32)CC1,16.2% (inactive) and 18.1% (inactive)
21,COc1cc(Nc2ncc(F)c(Nc3ccc4c(n3)N(COP(=O)(O)O)C(=O)C(C)(C)O4)n2)cc(OC)c1OC,-77% (active)
22,Cc1cc(N2CCN([C@@H]3CN[C@H](C(=O)N4CCSC4)C3)CC2)n(-c2ccccc2)n1,-3% (inactive)
23,O=P(O)(O)C(Sc1ccc(Cl)cc1)P(=O)(O)O,5.32% (inactive) and -0.0921% (inactive)
24,C1CCC2(CC1)CCNCC2,-1.4% (inactive)
25,CC1=CC(=O)C2C(C)(C)CCC[C@]2(C)[C@@]1(O)CCc1ccoc1 (some centres undefined),1.47% (inactive)

row,Compound,"activity change, negative = inhibition"
1,CCC[C@H](NC(=O)[C@@H]1[C@H]2CCC[C@H]2CN1C(=O)[C@@H](NC(=O)[C@@H](NC(=O)c1cnccn1)C1CCCCC1)C(C)(C)C)C(=O)C(=O)NC1CC1,-72.4% (active)
2,C[C@H](N)C(=O)N[C@@H](CCC(N)=O)C(=O)O (H-Ala-Gln-OH),3.92% (inactive)
3,Cc1cc(=O)c2c(O)c3c(O)cc(O)c4c5c(O)cc(O)c6c(O)c7c(=O)cc(C)c8c1c2c(c34)c(c65)c78,-7.43% (inactive)
4,COc1ccc(NS(=O)(=O)c2ccc(N=Nc3ccc(O)c(C(=O)O)c3)cc2)nn1,5.08% (inactive)
5,CCCCCCCCCCCCCCCCCCCCCCCCC(=O)O,11.5% (inactive)
6,CCCCCCCC/C=C\CCCCCCCC(=O)N[C@@H](CO)Cc1ccc(O)cc1,4.92% (inactive)
7,CN(C)[C@@H]1CCc2[nH]c3ccc(NC(=O)c4ccc(F)cc4)cc3c2C1,0.289% (inactive) and 6.81% (inactive)
8,Cc1cc2nc3c(=O)[nH]c(=O)nc-3n(C)c2cc1C=O,9.97% (inactive) and 10.7% (inactive)
9,COc1ccc([C@H]2COc3c(ccc(O)c3OC)C2)c(OC)c1O,8.53% (inactive)
10,COc1ccc(CCO[C@@H]2CCCC[C@H]2N2CC[C@@H](O)C2)cc1OC,23% (inactive)
11,CC(C)C[C@H](NC(=O)[C@H](CCc1ccccc1)NC(=O)CN1CCOCC1)C(=O)N[C@@H](Cc1ccccc1)C(=O)N[C@@H](CC(C)C)C(=O)[C@@]1(C)CO1,-76.7% (active)
12,CC(=O)c1cc2ccccc2oc1=O,-2.07% (inactive)
13,C[C@H](CCC(=O)O)[C@H]1CCC2C3C(=O)CC4CC(=O)CC[C@]4(C)C3CC(=O)[C@@]21C (some centres undefined),8.53% (inactive) and 10.4% (inactive)
14,CC(NC(=O)CCc1nc2ccccc2c(=O)[nH]1)c1ccccc1 (centres undefined),4.68% (inactive)
15,CC(C)(N)C(=O)N[C@H](COCc1ccccc1)C(=O)N1CCC2(CC1)CN(S(C)(=O)=O)c1ccccc12,5.12% (inactive)
16,COc1ccc(C(=O)N2CCCc3cc(C4=NNC(=O)SC4C)ccc32)cc1OC (centres undefined),-41.6% (inactive)
17,O=C(COc1ccc(C(=O)c2ccccc2)cc1)NC1CCN(Cc2ccccc2)CC1,-17.8% (inactive)
18,Nc1ccc(-c2cccc3c(=O)cc(N4CCOCC4)oc23)cc1,3.1% (inactive) and -4.84% (inactive)
19,CCC(=O)OCC(=O)[C@@]1(OC(=O)CC)[C@H](C)CC2C3C([C@@H](O)C[C@@]21C)[C@@]1(C)C=CC(=O)C=C1C[C@H]3Cl (some centres undefined),2.29% (inactive)
20,CCCC[C@H](NC(=O)[C@@H]1[C@@H]2[C@H](CN1C(=O)[C@@H](NC(=O)NC1(CS(=O)(=O)C(C)(C)C)CCCCC1)C(C)(C)C)C2(C)C)C(=O)C(=O)NC1CC1,23.2% (inactive)
21,O=C(O)CO.[NH2-].[NH2-].[Pt+2],-0.913% (inactive)
22,CC(=O)OCC(=O)[C@@]1(O)[C@H](C)CC2C3CCC4=CC(=O)C=C[C@]4(C)[C@@]3(F)[C@@H](O)C[C@@]21C (some centres undefined),-8.27% (inactive)
23,O=C(O)c1ccccc1O,10.4% (inactive) and 3.39% (inactive)
24,CCCN1CCN(c2ccc(C(=O)NC3(C(=O)NCC#N)CCCCC3)cc2)CC1,15.1% (inactive)
25,C/C(=N\NC(=S)N1CCC1)c1ccccn1,-84.6% (active)

row,Compound,"activity change, negative = inhibition"
1,O=C(O)C(=O)O.O=C(O)C(=O)O.O=C(O)C(=O)O.[Bi].[Bi],12.7% (inactive)
2,CC(=O)[C@H]1CCC2C3CC=C4C[C@@H](OC(=O)CCC(=O)O)CC[C@]4(C)C3CC[C@@]21C (some centres undefined),4.41% (inactive) and 6.51% (inactive)
3,CCC(=O)O[C@@H](OP(=O)(CCCCc1ccccc1)CC(=O)N1C[C@H](C2CCCCC2)C[C@H]1C(=O)O)C(C)C (some centres undefined),11.7% (inactive)
4,NC(=O)C1CCCN1C(=O)C(Cc1cnc[nH]1)NC(=O)C1CCC(=O)N1 (centres undefined),2.14% (inactive)
5,Cc1cc(N2CCOCC2)ccc1Nc1nc(NC2CCCCC2)c2[nH]cnc2n1,-50.9% (inactive)
6,CCCC[P+](CCCC)(CCCC)Cc1ccc(NC(=O)[C@H](Cc2ccc3ccccc3c2)NC(=NC2CCCCC2)NC2CCCCC2)cc1,27% (inactive)
7,Cc1occc(=O)c1O,-2.72% (inactive)
8,CC(O)CN(CCN(CC(C)O)CC(C)O)CC(C)O (centres undefined),15.4% (inactive)
9,OCCN1CCN(CC/C=C2/c3ccccc3Sc3ccc(Cl)cc32)CC1,-82.3% (active)
10,C[C@@H]1CC2C3CCC4=CC(=O)C=C[C@]4(C)[C@@]3(F)[C@@H](O)C[C@]2(C)[C@@]1(O)C(=O)COP(=O)(O)O (some centres undefined),0.571% (inactive) and -5.12% (inactive)
11,COc1ccc(-c2cc(=O)c3c(O)c(OC)c(O)cc3o2)cc1OC,48.9% (inactive)
12,N#CC(C#N)=C(N)/C(C#N)=C/c1cc(O)c(O)c(O)c1,5.32% (inactive)
13,C[C@H](Oc1ccc(S(C)(=O)=O)cc1C(=O)N1CCN(c2ncc(C(F)(F)F)cc2F)CC1)C(F)(F)F,-27.8% (inactive)
14,COc1ccc2cc(-c3nc(-c4ccc(S(C)=O)cc4)[nH]c3-c3ccncc3)ccc2c1 (centres undefined),-51.3% (inactive)
15,CN(C)C(=S)SC(=S)N(C)C,39.1% (inactive)
16,Oc1cc(O)c2c(c1)O[C@H](c1ccc(O)c(O)c1)[C@@H](O)C2,6.21% (inactive) and -16.6% (inactive)
17,CN(C)c1ccc(C(=C2C=CC(=[N+](C)C)C=C2)c2ccc(N(C)C)cc2)cc1,-90.8% (active) and -81% (active)
18,Cc1ccc(/C(=C/CN2CCCC2)c2ccccn2)cc1,-1.47% (inactive)
19,C[C@]12C=CC(=O)C=C1CCC1C2[C@@H](O)C[C@@]2(C)C1CC[C@]2(O)C(=O)CO (some centres undefined),1.25% (inactive) and -8.87% (inactive)
20,C[C@]12CC[C@@H]3c4ccc(O)cc4CC[C@H]3[C@@H]1C[C@@H](O)[C@@H]2O,-0.302% (inactive)
21,CCCCS(=N)(=O)CC[C@H](N)C(=O)O (some centres undefined),0.306% (inactive)
22,NC(CSSCC(N)C(=O)O)C(=O)O (centres undefined),13.9% (inactive)
23,Nc1ccccc1NC(=O)c1ccc(CNC(=O)OCc2cccnc2)cc1,-0.731% (inactive) and 6.65% (inactive)
24,Oc1c(Cl)cc(Cl)cc1Sc1cc(Cl)cc(Cl)c1O,-82.5% (active) and -6.64% (inactive)
